Results taken from ChEMBL document CHEMBL1157539, “Thousands of chemical starting points for antimalarial lead identification” (Nature, 2010).

tested on: Plasmodium falciparum; experiment: GSK_TCMDC: Inhibition of Plasmodium falciparum 3D7 in whole red blood cells, using parasite LDH activity as an index of growth. Test compounds present at 2uM; format: functional

Structure (SMILES)	Inhibition
COc1cc(CCNc2nc(NCc3cccc4ccccc34)nc(N3CCC(N)CC3)n2)ccc1O.O=C(O)C(F)(F)F	100%
N#Cc1ccc(-c2ccc(C(=O)NCCCCN3CCC(c4ccc5c(c4OCC(N)=O)CCCC5)CC3)cc2)cc1	87%
FC(F)(F)c1ccc2[nH]c(-c3cccc(-c4cccc(CN5CCN(c6ccncc6)CC5)c4)c3)nc2c1.O=C(O)C(F)(F)F	100%
COc1ccc(Nc2nccc(N3CCC(NC(=O)C(C)c4ccc(Cl)cc4)C3)n2)cc1 (stereo not given)	85%
CCc1cc2c(N)nc(N)nc2nc1-c1ccccc1	91%
CCC(=O)N(c1ccccc1)C1CCN(CCCC(NC(=O)Nc2cc(C(F)(F)F)cc(C(F)(F)F)c2)c2ccc(Cl)c(Cl)c2)CC1 (stereo not given)	99%
COc1ccc2c(=NN=Cc3c(OC)ccc4ccccc34)cc(C)[nH]c2c1	100%
Cn1c2c(c3ccccc31)CN(CCC1(c3ccc(Cl)c(Cl)c3)CN(C(=O)c3ccccc3)CCO1)CC2 (stereo not given)	97%
N=C(Nc1cccc(Cc2ccccc2)n1)Nc1ncccn1	90%
Cc1cnc(C(=O)Nc2cccc(-c3cccc(-c4nc5cc(F)ccc5[nH]4)c3)c2)cn1	99%
Nc1nc(N)c2c(ccc3c2ccn3Cc2ccc(F)cc2)n1	97%
CC(C)CCNC(=O)C1Cc2c([nH]c3cc(Br)ccc23)C2(CCN(Cc3ccccc3)CC2)N1 (stereo not given)	96%
COc1ccc2nccc([C@@H](O)CN3CCC(NCC(O)Cc4ccccc4)CC3)c2c1.O=C(O)C(=O)O (stereo not given in full)	98%
COc1ccc2nccc(N3CCC(SCCNCc4cc5c(cn4)OCCO5)C3)c2n1.Cl (stereo not given)	100%
Cc1nc(N)nc(N)c1OCc1cccc2ccccc12.Cl	96%
Cl.O=c1cc(NCCCNCc2ccc(Cl)c(Cl)c2)[nH]c2cc(Cl)ccc12	95%
CCCc1ccc(NC(=O)c2cccc(CN3CCCN(Cc4cccc(O)c4)CC3)c2)cc1.O=C(O)C(F)(F)F	97%
O=C(COc1cnc2ccccc2n1)Nc1ccccc1Sc1ccc(Cl)cc1	100%
O=C(NOCCCCOc1ccc(Cl)c(Cl)c1)c1ccccc1	98%
CC(C)(Oc1c(C2CCN(CCCCNC(=O)c3ccc(-c4ccc(C#N)cc4)cc3)CC2)ccc2c1CCCC2)C(N)=O	100%

Structure (SMILES)	Inhibition
O=C1C(c2ccccc2)=C(Nc2cc(Cl)cc(Cl)c2)c2ccccc21	96%
Fc1ccc(Nc2ccnc3cc(I)ccc23)c(Cl)c1	95%
CN(C)CCOc1cc(NC(=O)/C=C/c2cccc3ccccc23)ccc1I	98%
CCCNCc1ccc(-c2ccc(CN(Cc3ccc4c(c3)OCO4)C(=O)Cc3cccnc3)cc2)nc1.O=C(O)C(F)(F)F	94%
COc1cccc(NC(=O)Cn2c(C)c(C#N)c3ccccc32)c1	100%
CNc1ccc(CNCc2cccc(-c3ccc(-c4nc5cccc(C)c5[nH]4)s3)c2)cc1.O=C(O)C(F)(F)F	100%
COc1cc(CNc2ccc(N3CCCC3)cc2)cc(Cl)c1OC	100%
Cl.O=c1cc(NCCNCc2cccc(-c3ccccc3)c2)[nH]c2ccccc12	93%
O=C(NCCCCCN1CCC(c2c[nH]c3ccccc23)CC1)Nc1ccc(Cl)c(Cl)c1	92%
Cc1csc(-c2nonc2NC(=O)COc2ccccc2C(C)C)n1	90%
COc1ccc(CNC2Cc3ccccc3C2)cc1-c1ccc(S(=O)(=O)NCCN2CCCC2)c(F)c1.O=C(O)C(F)(F)F	100%
O=C(Nc1ccc(-c2ccc(-c3nc4ccccc4[nH]3)s2)cc1)Nc1ccc(F)c(F)c1F	99%
Fc1ccc2[nH]c(-c3ccc(-c4ccc(CN5CCN(CCN6CCOCC6)CC5)cc4)cc3)nc2c1.O=C(O)C(F)(F)F	100%
COc1ccc(C=CC(=O)NC(=O)c2ccccc2OC(=O)c2ccccc2)cc1OC	87%
Cc1nnsc1C(=O)Nc1cccc(-c2ccc(-c3nc4cc(F)ccc4[nH]3)s2)c1	89%
O=C(NCCc1ccccc1)c1cc(-c2cccnc2)cnc1NCC1CC1	93%
COc1ccccc1N(C)CCNc1cc(C)nc(Nc2ccccc2)n1	96%
COc1ccc(-c2cc(C(=O)Nc3ccc4[nH]c(-c5ccccc5)nc4c3)[nH]n2)cc1.O=C(O)C(F)(F)F	90%
O=C(Nc1ccnc(-c2cccnc2)n1)c1cc(C(F)(F)F)cc(C(F)(F)F)c1	95%
Cc1cc(Nc2ccccc2)nc(Nc2ccccc2C)n1.Cl	85%

tested on: Plasmodium falciparum; experiment: GSK_TCMDC: Inhibition of Plasmodium falciparum Dd2 in whole red blood cells, using parasite LDH activity as an index of growth. Test compounds present at 2uM; format: functional

Structure (SMILES)	Inhibition
COc1cc(CCNc2nc(NCc3cccc4ccccc34)nc(N3CCC(N)CC3)n2)ccc1O.O=C(O)C(F)(F)F	59%
N#Cc1ccc(-c2ccc(C(=O)NCCCCN3CCC(c4ccc5c(c4OCC(N)=O)CCCC5)CC3)cc2)cc1	23%
FC(F)(F)c1ccc2[nH]c(-c3cccc(-c4cccc(CN5CCN(c6ccncc6)CC5)c4)c3)nc2c1.O=C(O)C(F)(F)F	99%
COc1ccc(Nc2nccc(N3CCC(NC(=O)C(C)c4ccc(Cl)cc4)C3)n2)cc1 (stereo not given)	97%
CCc1cc2c(N)nc(N)nc2nc1-c1ccccc1	0%
CCC(=O)N(c1ccccc1)C1CCN(CCCC(NC(=O)Nc2cc(C(F)(F)F)cc(C(F)(F)F)c2)c2ccc(Cl)c(Cl)c2)CC1 (stereo not given)	18%
COc1ccc2c(=NN=Cc3c(OC)ccc4ccccc34)cc(C)[nH]c2c1	85%
Cn1c2c(c3ccccc31)CN(CCC1(c3ccc(Cl)c(Cl)c3)CN(C(=O)c3ccccc3)CCO1)CC2 (stereo not given)	88%
N=C(Nc1cccc(Cc2ccccc2)n1)Nc1ncccn1	34%
Cc1cnc(C(=O)Nc2cccc(-c3cccc(-c4nc5cc(F)ccc5[nH]4)c3)c2)cn1	24%
Nc1nc(N)c2c(ccc3c2ccn3Cc2ccc(F)cc2)n1	96%
CC(C)CCNC(=O)C1Cc2c([nH]c3cc(Br)ccc23)C2(CCN(Cc3ccccc3)CC2)N1 (stereo not given)	45%
COc1ccc2nccc([C@@H](O)CN3CCC(NCC(O)Cc4ccccc4)CC3)c2c1.O=C(O)C(=O)O (stereo not given in full)	6%
COc1ccc2nccc(N3CCC(SCCNCc4cc5c(cn4)OCCO5)C3)c2n1.Cl (stereo not given)	100%
Cc1nc(N)nc(N)c1OCc1cccc2ccccc12.Cl	11%
Cl.O=c1cc(NCCCNCc2ccc(Cl)c(Cl)c2)[nH]c2cc(Cl)ccc12	51%
CCCc1ccc(NC(=O)c2cccc(CN3CCCN(Cc4cccc(O)c4)CC3)c2)cc1.O=C(O)C(F)(F)F	40%
O=C(COc1cnc2ccccc2n1)Nc1ccccc1Sc1ccc(Cl)cc1	100%
O=C(NOCCCCOc1ccc(Cl)c(Cl)c1)c1ccccc1	1%
CC(C)(Oc1c(C2CCN(CCCCNC(=O)c3ccc(-c4ccc(C#N)cc4)cc3)CC2)ccc2c1CCCC2)C(N)=O	82%

Structure (SMILES)	Inhibition
O=C1C(c2ccccc2)=C(Nc2cc(Cl)cc(Cl)c2)c2ccccc21	94%
Fc1ccc(Nc2ccnc3cc(I)ccc23)c(Cl)c1	24%
CN(C)CCOc1cc(NC(=O)/C=C/c2cccc3ccccc23)ccc1I	7%
CCCNCc1ccc(-c2ccc(CN(Cc3ccc4c(c3)OCO4)C(=O)Cc3cccnc3)cc2)nc1.O=C(O)C(F)(F)F	53%
COc1cccc(NC(=O)Cn2c(C)c(C#N)c3ccccc32)c1	100%
CNc1ccc(CNCc2cccc(-c3ccc(-c4nc5cccc(C)c5[nH]4)s3)c2)cc1.O=C(O)C(F)(F)F	88%
COc1cc(CNc2ccc(N3CCCC3)cc2)cc(Cl)c1OC	94%
Cl.O=c1cc(NCCNCc2cccc(-c3ccccc3)c2)[nH]c2ccccc12	68%
O=C(NCCCCCN1CCC(c2c[nH]c3ccccc23)CC1)Nc1ccc(Cl)c(Cl)c1	0%
Cc1csc(-c2nonc2NC(=O)COc2ccccc2C(C)C)n1	85%
COc1ccc(CNC2Cc3ccccc3C2)cc1-c1ccc(S(=O)(=O)NCCN2CCCC2)c(F)c1.O=C(O)C(F)(F)F	69%
O=C(Nc1ccc(-c2ccc(-c3nc4ccccc4[nH]3)s2)cc1)Nc1ccc(F)c(F)c1F	97%
Fc1ccc2[nH]c(-c3ccc(-c4ccc(CN5CCN(CCN6CCOCC6)CC5)cc4)cc3)nc2c1.O=C(O)C(F)(F)F	100%
COc1ccc(C=CC(=O)NC(=O)c2ccccc2OC(=O)c2ccccc2)cc1OC	90%
Cc1nnsc1C(=O)Nc1cccc(-c2ccc(-c3nc4cc(F)ccc4[nH]3)s2)c1	22%
O=C(NCCc1ccccc1)c1cc(-c2cccnc2)cnc1NCC1CC1	35%
COc1ccccc1N(C)CCNc1cc(C)nc(Nc2ccccc2)n1	13%
COc1ccc(-c2cc(C(=O)Nc3ccc4[nH]c(-c5ccccc5)nc4c3)[nH]n2)cc1.O=C(O)C(F)(F)F	78%
O=C(Nc1ccnc(-c2cccnc2)n1)c1cc(C(F)(F)F)cc(C(F)(F)F)c1	12%
Cc1cc(Nc2ccccc2)nc(Nc2ccccc2C)n1.Cl	27%
